Source: PubChem BioAssay (EPA / NIEHS)
The source made the active and inactive calls. Rule for the calls: active = hit-call score of the fitted dose curve at least 0.9, where 1 is the maximum; inactive = score below 0.9.

Experiment: Tanguay_ZF_120hpf_MO24: Oregon State University Tanguay Lab 24 Hour Post-fertilization zebrafish Assay for Mortality (AID 2284389)
Procedure, shortened: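 Dechorionated wild-type zebrafish embryos, 1 per well, statically exposed from 6 hpf at 28C, 0.64% DMSO final. Mortality scored as binary present/absent at 24 hpf by brightfield microscopy, relative to DMSO.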

Row | Structure (SMILES) | outcome
1 | CN(CCO)S(=O)(=O)C(F)(F)C(F)(F)C(F)(F)C(F)(F)C(F)(F)C(F)(F)C(F)(F)C(F)(F)F | inactive
2 | O=P(O)(O)CCC(F)(F)C(F)(F)C(F)(F)C(F)(F)C(F)(F)C(F)(F)C(F)(F)C(F)(F)F | inactive
3 | O=C(O)C(F)(F)OC(F)(F)C(F)(F)OC(F)(F)C(F)(F)OC(F)(F)C(F)(F)C(F)(F)C(F)(F)F | inactive
4 | OCC(F)(F)C(F)(F)C(F)(F)C(F)(F)C(F)(F)C(F)(F)C(F)(F)C(F)(F)C(F)(F)C(F)(F)C(F)(F)F | inactive
5 | C=CC(=O)OCCC(F)(F)C(F)(F)C(F)(F)C(F)(F)C(F)(F)C(F)(F)C(F)(F)C(F)(F)F | inactive
6 | O=C(O)CCC(F)(F)C(F)(F)C(F)(F)C(F)(F)C(F)(F)F | inactive
7 | O=C(CC(=O)C(F)(F)C(F)(F)C(F)(F)F)c1cccs1 | inactive
8 | O=P(O)(O)CCC(F)(F)C(F)(F)C(F)(F)C(F)(F)C(F)(F)C(F)(F)F | inactive

Experiment: Tanguay_ZF_120hpf_DP24: Oregon State University Tanguay Lab 24 Hour Post-fertilization zebrafish Assay for Delayed Development (AID 2284390)
Experimental: Tanguay_ZF_120hpf is a whole embryo, multiplexed endpoint assay using zebrafish larvae exposed for 120 hours post fertilization on a 96-well plate.Tanguay_ZF_120hpf_DP24 is […] measured or calculated from the Tanguay_ZF_120hpf assay. It is designed to make measurements of zebrafish development as detected with brightfield microscopy of developing zebrafish embryos.Data from the assay component Tanguay_ZF_120hpf_DP24 was analyzed into 1 assay endpoints. This assay endpoint, Tanguay_ZF_120hpf_DP24, was analyzed in the positive analysis fitting direction relative to DMSO as the negative control and baseline of activity. Using a type of morphology reporter, gain-of-signal activity can be used to understand changes in developmentals as they relate to the whole embryo. To generalize the intended target to other relatable targets, this assay endpoint is annotated to the zebrafish development intended target family, where the subfamily is embryonic morphogenesis.
Zebrafish husbandry: Tropical 5D wild-type adult zebrafish were housed in at an approximate density of 1000 per 100 gallon tank at the Sinnhuber Aquatic Research Laboratory, Oregon State University, Corvallis, OR. Each tank was kept at standard laboratory conditions of 28C on a 14-h light/10-h dark photoperiod in fish water consisting of reverse osmosis water supplemented with a commercially available salt (Instant Ocean). Spawning funnels were placed into the tanks the night prior, and embryos were collected and staged. To increase bioavailability, the chorion was enzymatically removed using pronase (63.6mg/ml, >/= 3.5U/mg, Sigma-Aldrich: P5147) at 4 hours post fertilization (hpf) using a custom automated dechorionator.Chemical exposures: Six hpf dechorionated embryos were placed 1 embryo per well in a 96-well plate prefilled with 90 ul of EM using automated embryo placement systems (AEPS). Ten microliters of each row of dilution plate 2 was added to 2 exposure plates. The final DMSO concentration used was 0.64% (vol/vol). Thirty-two embryos were also exposed to 5uM trimethyltin chloride (positive control). Plates were sealed to prevent evaporation and foil covered to reduce light exposure and kept in a 28C incubator. Embryos were statically exposed until 120 hpf. At 24 hpf, embryos were assessed for photomotor response using a custom photomotor response analysis tool (PRAT) and for developmental toxicity endpoints (MO24: mortality at 24 hpf, DP: developmental progression, SM: spontaneous movement, and NC: notochord distortion). At 120 hpf, locomotor activity was measured using Viewpoint Zebralab and assessed for 13 endpoints. Zebrafish acquisition and analysis program (ZAAP), a custom program designed to inventory, acquire, and manage zebrafish data, was used to collect developmental endpoints as either present or absent (i.e., binary responses were recorded). If mortality occurred for an embryo (at either 24 or 120 hpf), the non-mortality endpoints were not measured.

Row | Structure (SMILES) | outcome
9 | CN(CCO)S(=O)(=O)C(F)(F)C(F)(F)C(F)(F)C(F)(F)C(F)(F)C(F)(F)C(F)(F)C(F)(F)F | inactive
10 | O=P(O)(O)CCC(F)(F)C(F)(F)C(F)(F)C(F)(F)C(F)(F)C(F)(F)C(F)(F)C(F)(F)F | inactive
11 | O=C(O)C(F)(F)OC(F)(F)C(F)(F)OC(F)(F)C(F)(F)OC(F)(F)C(F)(F)C(F)(F)C(F)(F)F | inactive
12 | OCC(F)(F)C(F)(F)C(F)(F)C(F)(F)C(F)(F)C(F)(F)C(F)(F)C(F)(F)C(F)(F)C(F)(F)C(F)(F)F | inactive
13 | C=CC(=O)OCCC(F)(F)C(F)(F)C(F)(F)C(F)(F)C(F)(F)C(F)(F)C(F)(F)C(F)(F)F | inactive
14 | O=C(O)CCC(F)(F)C(F)(F)C(F)(F)C(F)(F)C(F)(F)F | inactive
15 | O=C(CC(=O)C(F)(F)C(F)(F)C(F)(F)F)c1cccs1 | inactive
16 | O=P(O)(O)CCC(F)(F)C(F)(F)C(F)(F)C(F)(F)C(F)(F)C(F)(F)F | inactive

Experiment: Tanguay_ZF_120hpf_CRAN: Oregon State University Tanguay Lab 120 Hour Post-fertilization zebrafish Assay for Craniofacial Malformation (AID 2284397)
Procedure, shortened: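 Dechorionated Tropical 5D wild-type zebrafish embryos, one per well, were statically exposed from 6 to 120 hpf at 28C in 0.64% DMSO, with 5uM trimethyltin chloride as positive control. Craniofacial malformation was scored present/absent by brightfield microscopy, relative to DMSO.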

Row | Structure (SMILES) | AC50 | outcome
17 | CN(CCO)S(=O)(=O)C(F)(F)C(F)(F)C(F)(F)C(F)(F)C(F)(F)C(F)(F)C(F)(F)C(F)(F)F | 29.5 µM (active) | –
18 | O=P(O)(O)CCC(F)(F)C(F)(F)C(F)(F)C(F)(F)C(F)(F)C(F)(F)C(F)(F)C(F)(F)F | – | inactive
19 | O=C(O)C(F)(F)OC(F)(F)C(F)(F)OC(F)(F)C(F)(F)OC(F)(F)C(F)(F)C(F)(F)C(F)(F)F | – | inactive
20 | OCC(F)(F)C(F)(F)C(F)(F)C(F)(F)C(F)(F)C(F)(F)C(F)(F)C(F)(F)C(F)(F)C(F)(F)C(F)(F)F | – | inactive
21 | C=CC(=O)OCCC(F)(F)C(F)(F)C(F)(F)C(F)(F)C(F)(F)C(F)(F)C(F)(F)C(F)(F)F | – | inactive
22 | O=C(O)CCC(F)(F)C(F)(F)C(F)(F)C(F)(F)C(F)(F)F | – | inactive
23 | O=C(CC(=O)C(F)(F)C(F)(F)C(F)(F)F)c1cccs1 | – | inactive
24 | O=P(O)(O)CCC(F)(F)C(F)(F)C(F)(F)C(F)(F)C(F)(F)C(F)(F)F | – | inactive
